Results: the supplement of paper PMC6555819

Assays:
Experiment in all cases: PBM binding z-score (relative to random genomic background probes); higher = stronger binding; sequences stand for … in GC…GCGATTGACAGCGTAGAATGAAGG
[1] = test system: RARb homodimer (NR concentration 270 nM)
Procedure, shortened: (§1)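 Scanned fluorescence from custom Agilent 4×180K protein-binding microarrays was regression-normalized. Binding z-scores use random background probes as reference. Ligand-free nuclear receptor dimers were incubated on the arrays for 1 h and detected with antibodies against each partner (one per run).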

[2] = test system: RARg:RXRa (NR concentration 270 nM, RXRa partner concentration 90 nM)
Procedure, shortened: as §1

[3] = test system: RARg homodimer (NR concentration 270 nM)
Procedure, shortened: as §1

[4] = test system: RXRa DBDmut IVT, anti-RXR (DBD mutation: RXRa K156A/R161A, NR concentration 90 nM)
Procedure, shortened: as §1

[5] = test system: RXRa homodimer (NR concentration 180 nM)
Procedure, shortened: as §1

[6] = test system: THRa:RXRa (NR concentration 90 nM, RXRa partner concentration 90 nM)
Procedure, shortened: as §1

[7] = test system: THRa homodimer (NR concentration 90 nM)
Procedure, shortened: as §1

[8] = test system: VDR homodimer (NR concentration 270 nM)
Procedure, shortened: as §1

Row | Sequence | PBM binding z-score [1] | PBM binding z-score [2] | PBM binding z-score [3] | PBM binding z-score [4] | PBM binding z-score [5] | PBM binding z-score [6] | PBM binding z-score [7] | PBM binding z-score [8]
1 | CTCGAAAGGTTGGTTGAGGTGAGTATACGGATAA | 1.12 | 0.599 | 0.684 | 0.251 | 0.502 | 4.42 | 1.82 | 0.513
2 | GCTCGGAGGACAAGGACAGAGCTTTGTCCGTAGA | 0.139 | -0.0807 | 0.418 | -0.45 | -0.592 | 1.31 | 0.61 | -0.639
3 | TAGCCTAGGTCATGCGGGCCAGTCTAGTGTCGGC | 2.8 | 3.86 | 4.19 | 0.255 | 2.42 | 2.75 | 0.583 | 0.569
4 | AGTCAAAGTTCACTAGGTAATGTAAGATTCAGCT | 3.71 | 4.84 | 5.6 | 4.39 | 3.73 | 1.91 | -0.139 | 3.81
5 | GCAGACAGGTGAAAGGCAGGTAACTCAGGGTGGC | 0.611 | 0.314 | -0.0429 | -0.432 | 0.602 | 1.23 | 0.167 | -0.284
6 | GCTGCTAGGTCAACTGATTGTCAGCTAAAGCTCG | 3.35 | 4.28 | 4.95 | 1.3 | 2.55 | 2.89 | 0.691 | 0.00113
7 | TAGCCTAGGTCATACGGGCCAGTATAGTGTCGGC | 2.87 | 3.74 | 4.43 | 0.941 | 3.22 | 2.92 | 0.814 | 0.783
8 | AATACAGGGTCATCGTAGGCCAGAGTCCGCACAG | 3.75 | 5.73 | 5.28 | 3.35 | 6.62 | 4.68 | 1.62 | 3.38
9 | TCATATAGGTAAACGTGAAAGTCGAACGATATGA | -0.329 | 0.415 | 0.326 | 0.8 | 0.894 | -0.0868 | -0.279 | -0.33
10 | AATACAGAGTCACTAGGCCAGAGTAGGTACGAAT | 0.0526 | 0.21 | 0.516 | -0.494 | 0.28 | -0.12 | -0.685 | -0.0774
11 | CCTCGGAGGACAAAAGGTCAGAGCTGTCCGCTTT | 5.18 | 6.04 | 5.86 | 0.812 | 4.67 | 3.07 | 0.53 | 0.674
12 | CCTCACGGGTCAAGGTTATAGCACGGGTGGTACG | 3.31 | 4.6 | 4.55 | -0.168 | 4.92 | 2.82 | 0.624 | 1.18
13 | CCTGCTAGGTCTTGGTCAGCTAATCTACAGTATG | 0.408 | -0.194 | -0.144 | 0.336 | -0.394 | -0.178 | -0.108 | -0.656
14 | AACTCTAGGTAAAGATAGTTCAGTGAATGCAAAT | 1.06 | 0.458 | 0.642 | 0.162 | 0.119 | 0.754 | -0.108 | 0.243
